The structures appear in SMILES notation. Results filed as inconclusive are left out. A number with no mark means an inactive call. Activity calls are given as the source filed them. Calls come from the whole dose curve; as a rule, active = well fitted cell-killing curve with a large enough effect; inconclusive = small, poorly fitted or top-dose-only effect, or effect the other way; inactive = flat fitted curve, though single readings scatter.
% is set by controls: 0 for no effect and ±100 for the full control effect; potency is the fitted concentration of half-maximal effect.

This test concerns JEG-3. Kind of test: Primary qHTS to identify gynecologic anti-cancer compounds using libraries of approved drugs and bioactive compounds (AID 1345084). Note: nearly all actives have a fitted effect of over 55% in size. The conditions noted are these: Gynecologic cancer cell panel viability, ATPlite luminescence, 48 h; series mostly up to 57.5 µM; activity change, negative = cytotoxicity: at the top concentration. The method, boiled down: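 Cells, 1,000 per well, were allowed to settle for 16 h at 37 C before compound addition. Five concentrations were tested for 48 h, and viability was read by ATPlite luminescence after 15 min at room temperature.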
On the technique in general: In qHTS, concentration-response curves come from the screen itself.
Turning to `C[C@@H]1C[C@H](C)CN(CCC(=O)Nc2ccc(Br)cc2)C1`, the “activity change, negative = cytotoxicity” value is -4.11%.
Same read-out and setting: under `O=[N+]([O-])c1cn2c(n1)OC[C@@H](OCc1ccc(-c3ccc(OC(F)(F)F)cc3)nc1)C2` stands -0.0563%; under `C=C1CCC2[C@](C)(CCC[C@@]2(C)C=O)[C@H]1CC/C(C)=C/CO` (stereo not given in full), -21.4%.
The same measure, in the same setting: the result for `COc1ccc(CCc2nc3cc(-c4c(C)noc4C)ccc3n2CC(C)N2CCOCC2)cc1Cl` (stereo not given) reads -0.799%; that for `O=C(NCC(=O)N1CCCC1)Nc1ccc2cnccc2c1`, 3.51%; that for `C=C(C)C(=O)O[C@H]1[C@H]2C(=C)C(=O)O[C@@H]2/C=C(\CO)CC/C=C(/C=O)[C@@H]1O`, 6.8% [at 38.5 µM].
The same measure, in the same setting: the result for `COc1c(C)cc(NC(=O)c2nn(Cc3ccc(F)cc3)c3c2CN(C(=O)c2ccc[nH]2)C[C@]3(C)C(N)=O)cc1C` reads 1.95% [at 11.6 µM].
Regarding `Cc1[nH]c2ccccc2c1CCNCc1ccc(/C=C/C(=O)NO)cc1`, the Potency is 251 nM (active).
In the case of `O=C(NC1CCC1)c1ccc(C#Cc2cccc(F)c2)nc1`, the “activity change, negative = cytotoxicity” value is 6.07%.
The same measure, in the same setting: the result for `COc1ccc(NC(=O)C2C[C@H](C)CC[C@H]2C(C)C)cc1` (stereo not given in full) reads 10.1%; that for `COc1cc(OC)c2c(=O)[nH]c(-c3cc(C)c(OCCO)c(C)c3)nc2c1`, -29.5%.
For the compound `CC1(C=O)CCCC2(C)C1CCC13CC(CO)C(CCC12)C3` (stereo not given), the “activity change, negative = cytotoxicity” value was -3.81%.
The same measure, in the same setting: the result for `COc1c2c(nc3occc13)C(CC=C(C)C)(OC)C(O)CC2` (stereo not given) reads -0.602% [at 38.5 µM].
Same read-out and setting: the result for `Cn1ncnc1[C@@H]1c2n[nH]c(=O)c3cc(F)cc(c23)N[C@H]1c1ccc(F)cc1` reads -3.14%.
As to `O=C(O)c1cccc(-c2ccc(-c3cn(C(=O)N4CCCCC4Cc4ccccc4)nn3)cc2)c1` (stereo not given), the “activity change, negative = cytotoxicity” value was -9.27%.
Still for that read-out and setting: the result for `Cc1cccc(-c2[nH]ncc2-c2ccc(F)c(-c3cnn(CCO)c3)c2)n1` reads -4.16%; that for `CC1(C)CCC2(C(=O)OC3OC(COC4OC(CO)C(O)C(O)C4O)C(O)C(O)C3O)CCC3(C)C(=CCC4C5(C)CCC(OC6OCC(O)C(O)C6O)C(C)(C)C5CCC43C)C2C1O` (stereo not given), -7.3% [at 11.6 µM]; that for `CC(=O)O[C@@H]1[C@@H](O)[C@H](O[C@@H]2[C@@H](O)[C@@H](O)[C@H](O[C@H]3[C@H](O[C@H]4[C@H](O[C@H]5CC[C@@]6(C)C(CC[C@]7(C)C6CC=C6[C@@H]8CC(C)(C)CC[C@]8(C(=O)O)CC[C@]67C)[C@]5(C)CO)O[C@H](CO)[C@@H](O)[C@@H]4O)OC[C@@H](O)[C@@H]3O)O[C@H]2C)OC[C@H]1O` (stereo not given in full), 13.7% [at 11.6 µM].
Still for that read-out and setting: under `CN(C)CC#CCCC(=O)C(O)(c1ccccc1)C1CCC1` (stereo not given) stands 9.34%.
The same measure, in the same setting: the result for `Cc1cn2c(n1)Cc1ccc(Cl)cc1C(c1ccc(N)cc1)=N2` reads 0.799%; that for `CC1(CO)CC(O)[C@]2(C(=O)O)CCC34CC3(C=CC3[C@]5(C)C(CC[C@]34C)C(C)(CO)[C@@H](O)[C@H](O)[C@@H]5O)C2C1` (stereo not given in full), -1.86% [at 25.3 µM].
As for `CC(=O)O[C@H]1C[C@@](O)(C(C)C)[C@@H]2[C@@H](OC(=O)c3ccc(O)cc3)CC(C)=CC[C@@]12C`, the “activity change, negative = cytotoxicity” value is 11.1% [at 25.3 µM].
In the case of `Cc1ccc(C(C)C)c(O[C@@H]2O[C@H](CO)[C@@H](O)[C@H](O)[C@H]2O)c1`, the “activity change, negative = cytotoxicity” value was 12.9% [at 38.5 µM].
Same read-out and setting: the result for `O=C1Nc2ccccc2-c2nc3ccccc3c(=O)n2-c2c(O)cccc21` reads -4.56% [at 38.5 µM]; that for `COc1ccc(CN2CCN(CCCSc3cc(C(C)(C)C)c(O)c(C(C)(C)C)c3)CC2)c(OC)c1OC`, 1.83% [at 11.6 µM].
Still for that read-out and setting: the result for `CN(C)c1ccnc2sc3c(=O)n(N4CCCCCC4)cnc3c12` reads -2.96%; that for `Cc1c(C(=O)NCc2cccnc2)nn(-c2ccc(Cl)cc2Cl)c1-c1ccc(Cl)cc1`, -12.5%.
Consider `CC(C)=CCc1cc2c(cc1O)OC[C@H]1c3ccc(O)cc3O[C@@H]21`, for which the “activity change, negative = cytotoxicity” value was 1.83% [at 38.5 µM].
Take `Cn1cc(-c2ccc(F)c(C(F)(F)F)c2)nc1C1CCN(c2ncnc3[nH]ncc23)CC1`: the “activity change, negative = cytotoxicity” value is 2.33% [at 25.3 µM].
On the same count and under the same terms, under `O=C(O)CCc1nccc2c1[nH]c1ccccc12` stands -0.23%; under `NS(=O)(=O)c1ccc(N2CCN(CC[C@@H]3OCCc4ccccc43)CC2)cc1`, 2.97%; under `CC1(C)CC[C@]23CO[C@@]4(CCC5[C@@]6(C)CC[C@H](O[C@@H]7OC[C@H](O[C@@H]8O[C@H](CO)[C@@H](O)[C@H](O)[C@H]8O[C@@H]8OC[C@@H](O)[C@H](O)[C@H]8O)[C@H](O)[C@H]7O)[C@@](C)(CO)C6CC[C@@]5(C)[C@]4(C)CC2=O)[C@@H]3C1` (stereo not given in full), -8.75% [at 11.6 µM].
The same measure, in the same setting: under `Cc1ccc(CNc2ncnc3ccc(-c4ccc(CO)o4)cc23)o1` stands 3.64%; under `C/C(=C/CO)CCC1C(C)CCC2C(C)(C)CCCC12C` (stereo not given), -1.54%.
As for `C[C@@H]1O[C@@H](O[C@H]2CC[C@@]3(C)C(CC[C@]4(C)C3CC=C3[C@@H]5CC(C)(C)CC[C@]5(C(=O)O[C@@H]5O[C@H](CO)[C@@H](O)[C@H](O)[C@H]5O)CC[C@]34C)[C@]2(C)CO)[C@H](O)[C@H](O[C@@H]2O[C@H](CO)[C@@H](O)[C@H](O)[C@H]2O)[C@H]1O` (stereo not given in full), the activity change, negative = cytotoxicity is -9.27% [at 11.6 µM].
Same read-out and setting: under `C[C@H](Nc1cc2c(-c3ccc4c(c3)OCO4)noc2cn1)c1ccccc1` stands 0.75%; under `O=C(N[C@H](Cc1cscn1)C(=O)N[C@@H](CC1CCCCC1)[C@@H](O)[C@@H](O)C1CC1)c1nc2ccccc2[nH]1`, -7.1%; under `O=C(NCCCc1ccccc1)C1CCC(CNS(=O)(=O)c2cccc3nsnc23)CC1` (stereo not given), -7.45%.
Regarding `CC(C)c1ccc(NC(=O)Cn2cnc3c2c(=O)n(C)c(=O)n3C)cc1`, the “activity change, negative = cytotoxicity” value is -5.49%.
As to `C=C1C(=O)OC[C@@H]1C/C=C(\C)CC1CC(C)C(=O)O1` (stereo not given in full), the “activity change, negative = cytotoxicity” value was -9.72%.
